PubChem BioAssay (NCATS)
Where “and” joins values, the source holds several entries; their conditions need not be identical. Equal values may be shown once. Results filed as inconclusive are left out. A number with no mark means an inactive call. Calls of active or inactive are those of the source. Calls come from the whole dose curve; as a rule, active = well fitted curve in the direction sought with a large enough effect; inconclusive = small, poorly fitted or top-dose-only effect, or another doubt; inactive = no such curve, though single readings can be large; an effect the other way counts as inactive or inconclusive.

Legend:
[1] = biological target: Cellular tumor antigen p53 (Homo sapiens) (UniProt P04637); assay: Primary qHTS for small molecule compounds that upregulate eGFP-tagged delta133p53alpha (in N-terminal) cells. (AID 2060322); settings: NCI-H358 eGFP-delta133p53alpha fluorescence, 24 h; activation: stronger effect = higher value; note: nearly all actives have a fitted effect of over 75% in size; note: potency is the fitted concentration of half-maximal effect;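 for activation: series mostly up to about 56 µM; 0% = DMSO vehicle and 100% = reference activator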
Chain of Cellular tumor antigen p53 (Homo sapiens) (P04637 whole entry, looked up): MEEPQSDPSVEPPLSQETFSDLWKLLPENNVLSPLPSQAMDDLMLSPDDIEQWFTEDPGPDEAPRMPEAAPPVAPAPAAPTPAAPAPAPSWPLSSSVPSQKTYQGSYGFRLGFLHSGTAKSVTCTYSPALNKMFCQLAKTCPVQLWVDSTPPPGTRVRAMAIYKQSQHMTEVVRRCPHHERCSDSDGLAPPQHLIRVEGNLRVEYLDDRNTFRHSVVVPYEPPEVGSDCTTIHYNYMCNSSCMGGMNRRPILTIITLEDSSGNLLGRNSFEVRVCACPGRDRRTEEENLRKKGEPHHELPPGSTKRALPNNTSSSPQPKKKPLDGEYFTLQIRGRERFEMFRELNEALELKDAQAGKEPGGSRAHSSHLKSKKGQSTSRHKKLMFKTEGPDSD
In short: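 NCI-H358 cells pre-induced 24 h with 10 ng/ml doxycycline to express N-terminal eGFP-delta133p53alpha, then dosed 24 h at 37C without doxycycline; fixed, Hoechst-stained, GFP intensity by laser scanning cytometry, normalized to DMSO (0%) and 57.5 uM 5-azacytidine (100%).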

[2] = biological target: Aldehyde dehydrogenase, mitochondrial (Homo sapiens) (UniProt P05091); assay: qHTS for Inhibitors of the Aldehyde Dehydrogenase Family (ALDH2) Primary screen (AID 2061308);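 note: plate controls were vehicle for no effect and reference inhibitor for full effect; nearly all actives have a fitted effect of over 55% in size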
[3] = biological target: Retinaldehyde dehydrogenase 3 (Homo sapiens) (UniProt P47895); assay: qHTS for Inhibitors of the Aldehyde Dehydrogenase Family (ALDH1A3) Primary screen (AID 2061315);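 note: plate controls were DMSO vehicle for no effect and reference inhibitor for full effect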
[4] = BET inhibitor-based combinations targeting novel dependencies in MECOM-rearranged (r) AML: SET-2 cell line (AID 2202231); settings: SET-2 AML cells viability, CellTiter-Glo luminescence, 48 h; viability: stronger effect = lower value, concentration not given here; note: nearly all actives have a fitted effect of over 35% in size; note: potency is the fitted concentration of half-maximal effect;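 for viability: plate controls were DMSO treated cells for no effect and wells without cells for full effect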
In short: (§1)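 Readout: CellTiter-Glo luminescence. Exposure: 48 h, 11 concentrations, 500 cells/well. Metric: AUC and within-line Z-AUC after DMSO/empty-well normalization.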

[5] = BET inhibitor-based combinations targeting novel dependencies in MECOM-rearranged (r) AML: OCI-AML3 cell line (AID 2202232); settings: Potency: OCI-AML3 viability; note: nearly all actives have a fitted effect of over 35% in size; note: potency is the fitted concentration of half-maximal effect
In short: as §1

[6] = BET inhibitor-based combinations targeting novel dependencies in MECOM-rearranged (r) AML: MV-4-11 cell line (AID 2202233); note: nearly all actives have a fitted effect of over 45% in size; note: potency is the fitted concentration of half-maximal effect
In short: (§2)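 Seeding density was 500 cells/well, and drug exposure lasted 48 hr under standard culture conditions. Read-out used CellTiter-Glo reagent with a 15 min room-temperature incubation before luminescence measurement; AUC and Z-AUC summarize the normalized responses.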

[7] = BET inhibitor-based combinations targeting novel dependencies in MECOM-rearranged (r) AML: HNT-34 cell line (AID 2202234); note: nearly all actives have a fitted effect of over 35% in size; note: potency is the fitted concentration of half-maximal effect
In short: as §2

[8] = BET inhibitor-based combinations targeting novel dependencies in MECOM-rearranged (r) AML: UCSD-AML1 cell line (AID 2202235); note: nearly all actives have a fitted effect of over 40% in size; note: potency is the fitted concentration of half-maximal effect
In short: as §2

[9] = BET inhibitor-based combinations targeting novel dependencies in MECOM-rearranged (r) AML: AML-191 cell line (AID 2202236; note: nearly all actives have a fitted effect of over 35% in size; note: potency is the fitted concentration of half-maximal effect)
In short: as §1

[10] = BET inhibitor-based combinations targeting novel dependencies in MECOM-rearranged (r) AML: AML-194 cell line (AID 2202237; note: nearly all actives have a fitted effect of over 40% in size; note: potency is the fitted concentration of half-maximal effect)
In short: as §1

SMILES | activation [1] | Potency [2] | Potency [3] | viability [4] | Potency [5] | Potency [6] | Potency [7] | Potency [8] | Potency [9] | Potency [10] | Potency [1] | Potency [4]
CC(C)(C)C(=O)CN1C(=O)[C@H](NC(=O)Nc2cccc(C(=O)O)c2)CN(C2CCCCC2)c2ccccc21 | -7.67% | inactive | inactive | 110% | inactive | inactive | inactive | inactive | inactive | inactive |  | 
CC(C)CC(=O)Nc1n[nH]c2c1CN(C(=O)C1CCN(C)CC1)C2(C)C |  | inactive | inactive |  | 1.32 µM (active) | 0.372 µM (active) | 2.35 µM (active) | 2.35 µM (active) | 5.9 µM (active) | 5.9 µM (active) | 6.11 µM (active) and 4.78 µM (active) | 10.5 µM (active)
CCCCCCCCCC(=O)N[C@@H](Cc1c[nH]c2ccccc12)C(=O)N[C@H](CC(N)=O)C(=O)N[C@@H](CC(=O)O)C(=O)N[C@@H]1C(=O)NCC(=O)N[C@@H](CCCN)C(=O)N[C@@H](CC(=O)O)C(=O)N[C@H](C)C(=O)N[C@@H](CC(=O)O)C(=O)NCC(=O)N[C@H](CO)C(=O)N[C@@H]([C@@H](C)CC(=O)O)C(=O)N[C@@H](CC(=O)c2ccccc2N)C(=O)O[C@@H]1C | -9.73% and 21% | inactive | inactive | 107% | inactive | inactive | inactive | inactive | inactive | inactive |  | 
O=C(Nc1ccnc(NC(=O)C2CC2)c1)c1c(Cl)cccc1Cl |  | inactive | inactive |  | 7.42 µM (active) | 4.68 µM (active) | 4.17 µM (active) | 3.32 µM (active) | 5.25 µM (active) | 7.42 µM (active) | 12 µM (active) | 7.42 µM (active)
CCN(c1cc(C#CCN2CCOCC2)cc(C(=O)NCc2c(C)cc(C)[nH]c2=O)c1C)C1CCC(N(C)CCOC)CC1 (stereo not given) | -11.7% | inactive | inactive | 113% | inactive | inactive | inactive | inactive | inactive | inactive |  | 
CS(=O)(=O)c1ccc(C(=O)Nc2ccc(Cl)c(-c3ccccn3)c2)c(Cl)c1 | -14.7% and -1.91% | inactive | inactive | 106% | inactive | inactive | inactive | inactive | inactive | inactive |  | 
CNC(=O)c1ccc(Nc2ncc(C(F)(F)F)c(NCc3nccnc3N(C)S(C)(=O)=O)n2)cc1 |  | inactive | inactive |  | 4.68 µM (active) | 0.296 µM (active) | 1.86 µM (active) | 2.63 µM (active) | 2.95 µM (active) | 3.72 µM (active) | 12 µM (active) | 3.32 µM (active)
Cc1nc([C@](C)(O)CO)sc1-c1cnc(N)c(O[C@H](C)c2cc(F)ccc2-n2nccn2)c1 | -10.7% | inactive | inactive |  | 0.742 µM (active) | 6.61 µM (active) | 11.8 µM (active) | 1.32 µM (active) | 0.833 µM (active) | 1.18 µM (active) |  | 10.5 µM (active)
CC(C)c1cc(C(C)C)c(CC(=O)NS(=O)(=O)Oc2c(C(C)C)cccc2C(C)C)c(C(C)C)c1 | 11.6% and 19% | inactive | inactive | 106% | 10.5 µM (active) | 5.25 µM (active) | 7.42 µM (active) | inactive | 8.33 µM (active) | inactive |  | 
CN1CCC(CNc2ccc3ncc(-c4cccc(OC(F)(F)F)c4)n3n2)CC1 |  | inactive | inactive |  | 8.33 µM (active) | 0.166 µM (active) | 5.25 µM (active) | 5.9 µM (active) | 5.25 µM (active) | 4.17 µM (active) | 26.9 µM (active) | 11.8 µM (active)
CN(C)C/C=C/C(=O)Nc1cccc(C(=O)Nc2cccc(Nc3ncc(Cl)c(-c4c[nH]c5ccccc45)n3)c2)c1 |  | inactive | inactive |  | 0.166 µM (active) | 0.0033 µM (active) | 0.235 µM (active) | 0.209 µM (active) | 0.468 µM (active) | 0.525 µM (active) | 0.239 µM (active) | 1.05 µM (active)
C=CC(=O)Nc1cccc(Nc2nc(Nc3ccc(OCCOC)cc3)ncc2F)c1 |  | inactive | inactive |  | 14.8 µM (active) | 1.48 µM (active) | 1.86 µM (active) | 8.33 µM (active) | 8.33 µM (active) | 9.34 µM (active) | 9.53 µM (active) | 16.6 µM (active)
C=CC(=O)Nc1cc(Nc2nccc(-c3cn(C)c4ccccc34)n2)c(OC)cc1N(C)CCN(C)C |  | inactive | inactive |  | 3.72 µM (active) | 2.95 µM (active) | 5.25 µM (active) | 4.68 µM (active) | 8.33 µM (active) | 7.42 µM (active) | 3.79 µM (active) | 9.34 µM (active)
COc1cc2c(Nc3ccc(NC(=O)c4ccccc4)cc3)ncnc2cc1OCCCN1CCOCC1 | 32.6% | inactive | inactive |  | 18.6 µM (active) | 1.66 µM (active) | 1.32 µM (active) | inactive | 20.9 µM (active) | 23.5 µM (active) |  | 26.3 µM (active)
